Screens (PubChem)
FLuc inh = blocks purified firefly luciferase enzyme activity | P08659 | 76,000 compounds, 2.5% hits | Potency, µM (top dose mostly 115 µM), most hits filed as inhibitors | purified P. pyralis luciferase, luminescence, biochemical; note: nearly all actives have a fitted effect of over 65% in size
Target sequence (P08659 whole entry, looked up): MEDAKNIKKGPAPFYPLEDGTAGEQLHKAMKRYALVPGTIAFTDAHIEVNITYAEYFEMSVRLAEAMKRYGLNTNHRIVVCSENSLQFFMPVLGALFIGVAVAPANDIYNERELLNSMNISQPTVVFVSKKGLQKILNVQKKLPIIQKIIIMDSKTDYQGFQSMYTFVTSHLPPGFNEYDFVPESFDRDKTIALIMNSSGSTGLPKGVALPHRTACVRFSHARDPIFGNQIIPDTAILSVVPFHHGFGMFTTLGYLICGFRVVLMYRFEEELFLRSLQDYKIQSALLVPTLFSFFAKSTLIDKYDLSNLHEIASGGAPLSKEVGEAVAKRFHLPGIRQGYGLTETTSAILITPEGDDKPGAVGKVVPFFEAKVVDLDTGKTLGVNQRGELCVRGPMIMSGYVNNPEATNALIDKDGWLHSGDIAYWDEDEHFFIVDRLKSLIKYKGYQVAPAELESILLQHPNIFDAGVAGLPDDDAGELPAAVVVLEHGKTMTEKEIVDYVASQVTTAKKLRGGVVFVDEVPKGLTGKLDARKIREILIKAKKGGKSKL
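Luminescence read by CCD imager after adding enzyme (10nM final) to wells holding compound, titrated in qHTS. Substrates 10uM each D-luciferin and ATP; buffer 50mM Tris acetate pH 7.5, 10mM Mg acetate, Tween-20, BSA.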
HEK cytotox = HEK 293 cell cytotoxicity; 94,000 compounds, 6.6% hits; AID 1345083; Potency, µM (doses to about 115 µM), for inactives: at the top dose activity change, negative = cytotoxicity, usual class: inhibitors; HEK 293 viability, ATP luminescence (CellTiter-Glo), 48-72 h; note: nearly all actives have a fitted effect of over 60% in size
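250 HEK 293 cells/well; compound by pintool; incubated 48 or 72 hr at 37 degree Celsius; CellTiter-Glo added, 10 min RT, luminescence imaged.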
NIH3T3 tox = NIH 3T3 cell cytotoxicity; NIH 3T3 viability, CellTiter-Glo ATP luminescence, 48-72 h; Potency, µM (top dose mostly 96.7 µM), for inactives: top-dose activity change, negative = cytotoxicity, actives largely listed as inhibitors; 94,000 compounds, 4.3% hits; AID 1345082; note: nearly all actives have a fitted effect of over 55% in size
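First NIH 3T3 cells are plated at 400 cells/well; next compound is pinned in; then plates incubate 48 or 72 hr at 37 °C; finally CellTiter-Glo is added and luminescence read after 10 min.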
NPR1 antag = blocks ANP-stimulated signaling of human Npr1 receptor; P16066; Potency, µM (series often up to 46.3 µM), for the others: at the top dose activity change, negative = inhibition, actives largely listed as inhibitors; 76,000 compounds, 1.6% hits; HEK293 hNpr1 GloSensor cGMP, ANP-stimulated luminescence; calls by dose curve; note: nearly all actives have a fitted effect of over 60% in size
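Compound pre-incubated 30 min at room temperature on GloSensor-loaded HEK293 cells stably carrying hNpr1 and the pGS-40F cGMP biosensor. Stimulation uses hNppA at 0.1 nM final; luminescence is taken at baseline and 20 min post-agonist.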
Active calls of the source: *; i = inactive; ? = inconclusive; / = not tested or not shown; [ ] = remark or other dose. The list is not random: actives were taken first. Their share in the collection is about 11%. Unless noted, calls come from the whole dose curve; as a rule, active = well fitted curve in the direction sought with a large enough effect; inconclusive = small, poorly fitted or top-dose-only effect, or another doubt; inactive = no such curve, though single readings can be large; an effect the other way counts as inactive or inconclusive. % is set by controls: 0 for no effect and ±100 for the full control effect; potency is the fitted concentration of half-maximal effect.

SMILES	FLuc inh	HEK cytotox	NIH3T3 tox	NPR1 antag
Cc1ccc2nc(C3CCCN(Cc4cccc(-c5ccc(F)cc5F)c4)C3)[nH]c(=O)c2c1 (stereo unspecified)	i	?	?	-25%
COc1ccc(-c2cc(N3CCN(C(=O)c4cc5ccccc5[nH]4)CC3)n[nH]2)cc1	?	28µM*	20µM*	-28%
Cc1cc(-c2ccnc(-c3nnc(C)n3CCN3CCOCC3)c2)ccn1	i	-6%[172 µM]	89µM*	1%[70.6 µM]
N#Cc1cccc(CN2CC[C@@H]3OCC(=O)N(Cc4c[nH]c5ccccc45)[C@H]3CC2)c1	i	100µM*	?	-9%[70.6 µM]
Nc1cc(C(=O)N2CCc3onc(-c4ccc(-c5ccccc5)cc4)c3C2)[nH]n1	?	18µM*	?	13µM*
CCOC(=O)C1CCCN(C(=O)C2CCc3nnc(CNC(=O)NC(C)(C)C)n32)C1 (stereo unspecified)	/	5%	-14%	/
COCCc1noc(-c2ccccc2OC2CN(C(=O)CC3CCCC3)C2)n1	i	?	-19%	-3%
CCn1ncc(N2CCCC(CC(=O)N3CCN(c4cccc(Cl)c4)CC3)C2)cc1=O (stereo unspecified)	i	35µM*	?	?
O=c1[nH]c(C2CCCN(Cc3ccc(F)cc3)C2)nn1-c1ccc(Cl)cc1 (stereo unspecified)	i	45µM*	35µM*	12%
O=C(N[C@@H]1CN(Cc2ccccn2)CCC[C@H]1O)c1ccc(OCc2ccccc2)cc1	i	89µM*	?	-10%[70.6 µM]
O=C(C1CC1)N1CCOc2ccc(CN3CCc4ccccc4C3)cc2C1	i	40µM*	-17%	?
O=C(Nc1ccccc1)N1CCCC(C(=O)N2CCC(c3nc4ccncc4[nH]3)CC2)C1 (stereo unspecified)	/	-14%	-24%	/
COc1ccccc1C(=O)N1CCN(c2nccc(Nc3ccccc3Cl)n2)CC1	/	?	28µM*	/
COc1ncccc1-c1ncc2c(n1)OCCN(c1ccccc1)C2=O	i	0%[172 µM]	?	-1%[70.6 µM]
COCCNC(=O)[C@@H]1Cc2cn(Cc3cccnc3)c3cccc(c23)[C@H](CC(C)C)N1	i	45µM*	?	-3%[70.6 µM]
COc1ccc(NC(=O)c2cc3n(n2)CC(c2ccc4c(c2)OCO4)OC3)cc1 (stereo unspecified)	?	45µM*	?	11µM*
Cc1ccc2[nH]c(=O)c(CCC(=O)N3CCN(CC(C)C)CC3)cc2c1	i	15%	i	1%
CC(C)c1ccc(C(=O)N2CCc3[nH]nc(C(=O)NCCCc4ccccc4)c3C2)cc1	i	-1%	0%	0%
O=C(c1ccccc1)N1CCCC(c2nc(C3CCOCC3)no2)C1 (stereo unspecified)	i	4%	-3%	-9%
COCCN1C(=O)N(CC(C)C)C(=O)C12CCN(Cc1cnn(-c3ccccc3OC)c1)CC2	i	-9%	?	-5%
COc1cccc(C(CC(=O)NCCc2ccc(OC)c(OC)c2)c2c[nH]c3ccccc23)c1 (stereo unspecified)	i	45µM*	?	?
Cc1ccc([S+](=O)([O-])NC2CCCN(Cc3ccc(-c4cc(C)cc(C)c4)cc3)C2)cc1 (stereo unspecified)	/	40µM*	?	/
COc1cc(OC)cc(C(=O)NCC2CCCN(C/C=C/c3ccccc3OC)C2)c1 (stereo unspecified)	i	?	?	-6%
CC1=C[C@@H](CNC(=O)c2ccc(F)cc2)[C@H](C(C)C)C[C@H]1Cc1nnc(-c2ccncc2)o1	i	35µM*	?	?
CN(C)C(=O)CCc1ccc(CC2CCN(C(=O)CCC3CCCC3)CC2)cc1	/	25µM*	?	/
SMILES	FLuc inh	HEK cytotox	NIH3T3 tox	NPR1 antag
Cc1nc2c(c(-c3ccc(O)cc3)n1)CN(Cc1ccc(OC(F)(F)F)cc1)CCC2	i	35µM*	?	?
CCCNc1ccc2nnc(CC)n2n1	i	-1%	-17%	3%
COc1ccc(NC(=O)O[C@@H]2C=C[C@H](c3c(C)nn(-c4ccccc4C)c3C)C2)cc1	i	?	?	-4%[70.6 µM]
O=C(c1ccc(F)cc1)N1CCCC(CN2CCCC2)CC1 (stereo unspecified)	/	0%	-16%	/
COc1ccccc1-c1ccc2c(C(=O)NCCSC)nn(C)c2n1	/	i	-17%	/
CC1=C[C@@H](CNS(=O)(=O)c2ccccc2)[C@H](C(C)C)C[C@H]1Cc1nnc(-c2ccncc2)o1	i	25µM*	20µM*	?
